# About 120 (3.5%) of roughly 3,400 compounds were called active. The rule behind the calls is not given here. These entries were drawn from the full list. Results with a measured potency or affinity are listed apart.
# Assay: viability loss in HepG2 hepatoma cells – cell-based, ATP luminescence, cherry-pick, activator set 2, cytotoxicity control, dose response (AID 1053143)
# Conditions: CellTiter-Glo ATP luminescence, 72 h; series mostly up to 26 µM
row,SMILES,"activity change, negative = cytotoxicity"
1,COc1cccc(N/N=C/c2cccc(Br)c2O)c1,inactive
2,Clc1ccccc1C=NNc1ccccn1,inactive
3,CCCCSc1nnc(-c2ccc(C)cc2)n1C,inactive
4,Cc1ccc(/C=C/c2nc3ccccc3[nH]2)o1,inactive
5,Clc1ccc(Cn2c(/C=C/c3ccco3)nc3ccccc32)cc1,inactive
6,COc1ccccc1C(=O)Nc1ccc2c(C)cc(=O)oc2c1,inactive
7,c1ccc2[nH]c(SCC3CCCCO3)nc2c1 (stereo not drawn),inactive
8,Cc1cc2ncc(-c3ccccc3)nc2cc1C,inactive
9,Oc1ccc(-c2cnc3ccccc3n2)cc1,inactive
10,Cn1c2nc3ccccc3c-2nc2ccccc21,inactive
11,CCCCOC(=O)Nc1ccc(C(=O)OC)cc1,inactive
12,CC1CCc2nc3sc4c(c3c(N)c2C1)CCCC4 (stereo not drawn),inactive
13,O=C(Nc1nc(-c2nc3ccccc3s2)cs1)C1CC1,inactive
14,COc1ccc(-c2nc3ccccc3s2)cc1NC(C)=O,inactive
15,Cc1nn2c(=O)cc(COC(=O)c3c(F)cccc3Cl)nc2s1,inactive
16,COc1ccc(/C=C/c2nnc(NC(C)=O)s2)cc1,inactive
17,COc1cccc(C(=O)Nc2nc(C)cs2)c1,inactive
18,Cc1csc(NC(=O)c2ccc(C)s2)n1,inactive
19,O=C(/C=C/c1cccs1)NCc1cccs1,inactive
20,O=C(Nc1ccc2c(c1)OCO2)c1ccccn1,inactive
21,O=C(O)c1ccc(-c2noc(-c3ccccc3Cl)n2)cc1,inactive
22,O=C(Nc1ccc(F)cc1)Nc1ccc2c(c1)CCC2,inactive
23,O=C(Nc1cccc(F)c1)Nc1ccc2c(c1)CCC2,inactive
24,COc1cc(/C=C/C(=O)N2C(=O)c3cccc(N)c3C2=O)cc(OC)c1OC,inactive
25,COc1cc(/C=C/C(=O)OCC(=O)NCCc2ccccc2)cc(OC)c1OC,inactive
26,Cc1cc(C(=O)COC(=O)c2ccc(O)cc2O)c(C)n1C(C)C,inactive

row,SMILES,"activity change, negative = cytotoxicity"
1,c1ccc(-c2csc(N3CCOCC3)n2)cc1,inactive
2,Nc1nc(-c2ccc3c(c2)CCO3)cs1,inactive
3,O=C(c1ccc(N2CCOCC2)cc1)c1cccs1,inactive
4,O=S(=O)(c1ccc(Cl)cc1)N1CCN(Cc2ccc(O)c3ncccc23)CC1,inactive
5,O=c1oc2ccccc2c2c1ncn2CCN1CCOCC1,inactive
6,COc1cc(/C=N/Nc2ccc(Cl)c(C(=O)O)c2)ccc1OC(=O)c1cccs1,inactive
7,CCc1ccc(CNCCNC(=O)c2ccco2)cc1,inactive
8,O=c1c2ccccc2nnn1CSc1nnc2ccccn12,inactive
9,CCC(C)(C)c1ccc2c(c1)C(=O)c1ccccc1C2=O,inactive
10,COCCNC(=O)c1ccc2c3n(nc2c1)-c1ccc(C)cc1CO3,inactive
11,O=C(c1ccc2c3n(nc2c1)-c1ccc(Cl)cc1CO3)N1CCOCC1,inactive
12,O=C(O)c1ccc2c3n(nc2c1)-c1ccc(Cl)cc1CO3,inactive
13,O=C(NCCO)c1ccc2c3n(nc2c1)-c1ccccc1CO3,inactive
14,CCOC(=O)c1sc(=NC(=O)c2ccccc2Br)n(C)c1C,inactive
15,COc1ccc(CCC(=O)Nc2nnc(C)s2)cc1,inactive
16,Cc1ccc(OC(=O)c2c(C)nn(-c3ccccc3)c2C)cc1,inactive
17,CC(=O)Nc1ccc(-c2cc(N)n(-c3ccccc3)n2)cc1,inactive
18,Cc1ccc2cc(/C=C/C(=O)c3ccco3)c(Cl)nc2c1,inactive
19,CCOC(=O)N1N=C(CC)CC1(O)C(F)(F)F (stereo not drawn),inactive
20,COC(=O)c1ccc(-c2cc3onc(-c4ccccc4)c3c(=O)n2C)cc1,inactive
21,Cn1c(-c2ccc(F)c(F)c2)cc2onc(-c3ccccc3)c2c1=O,inactive
22,CC(C)C1COC(c2cccc3ccccc23)=N1 (stereo not drawn),inactive
23,CC(=O)c1ccc(NC(=O)c2ccn(C(=O)OCC(C)C)n2)cc1,inactive
24,COc1ccc2cc(CCNC(=O)c3cccs3)c(=O)[nH]c2c1,inactive
25,CCOC(=O)c1csc(NC(=O)c2cccs2)n1,inactive
26,Cc1csc(=NC(=O)c2ccccc2)n1C,inactive

row,SMILES,"activity change, negative = cytotoxicity"
1,CC(C)C(=O)Nc1ccc(NC(=O)c2cc3ccccc3o2)cc1,inactive
2,COc1ccc2nc(NC3=NCCC3)sc2c1,inactive
3,CCOC(=O)c1cccc(NC(=O)c2ccc(F)cc2F)c1,inactive
4,CN1CCN(c2ccc(-c3ccnn3C(=O)Nc3ccccc3)cc2)CC1,inactive
5,CS(=O)(=O)N1CCN(c2ccc(NC(=O)c3ccc(Br)o3)cc2)CC1,inactive
6,Cc1ccccc1Nc1nn2c(=O)c3ccccc3nc2s1,inactive
7,COc1c(C(=O)NNC(=O)c2ccccc2)csc1Br,inactive
8,Oc1c(/C=N/c2ccccn2)sc2ccccc12,inactive
9,CC(/C=N/Nc1nc2ccccc2[nH]1)=C\c1ccccc1,inactive
10,Cc1ccc(/C=C/C(=O)c2nc3ccccc3[nH]2)cc1,inactive
11,CC(C)C(OC(=O)C1=Cc2ccccc2OC1)C(=O)NCC1CCCO1 (stereo not drawn),inactive
12,Nc1ccc(-c2nc3ccccc3s2)cn1,inactive
13,Cc1ccc2nc(-c3ccc(NS(=O)(=O)c4ccc(F)cc4)cc3)sc2c1,inactive
14,COc1ccc(OCc2cc(C(=O)N3CCOCC3)no2)c(Cl)c1,inactive
15,O=c1cccc2n1Cc1cc3ccccc3nc1-2,inactive
16,COc1ccc(C(=O)COC(=O)c2sccc2C)cc1OC,inactive
17,O=C(Nc1ccc(NC(=O)C2CC2)cn1)c1ccccc1Cl,inactive
18,O=C(Nc1ccc(C(=O)c2ccccc2)cc1)c1ccccc1,inactive
19,Nc1ccccc1N=Nc1ccccc1N,inactive
20,CC(C)(C)OC(=O)N/N=C\C=C\c1ccc2c(c1)OCO2,inactive
21,CCc1ccc(NC(=O)C(=O)c2ccccc2NC(C)=O)cc1,inactive
22,O=C(Nc1ccc2c(c1)OCO2)N1CCCc2ccccc21,inactive
23,COc1ccc(NC(=O)N2CCCc3ccccc32)cc1,inactive
24,O=C(Nc1ccc(NC(=O)C2CCCCC2)nc1)c1cccs1,inactive
25,COc1ccc(NC(=O)/C(=C\c2ccc3c(c2)OCO3)NC(C)=O)cc1,inactive
26,COc1ccc2c(c1)CCC1C2=NN(/C(C)=C\C(C)=O)C1c1ccc(F)cc1 (stereo not drawn),inactive

row,SMILES,"activity change, negative = cytotoxicity"
1,CCN(CC)c1cc(C)c(C#N)c2nc3ccccc3n12,inactive
2,c1ccc(-c2ccc3ccccc3n2)cc1,inactive
3,O=C(c1cccs1)N1CCN=C1SCc1ccc(F)cc1,inactive
4,COc1ccc(-c2cn(Cc3ccc(C(=O)c4ccccc4)cc3)nn2)cc1,inactive
5,O=C(N/N=C/c1ccc(Br)cc1)c1ccc(Br)o1,inactive
6,CCc1ccc2cc3c(cc2n1)C(=O)c1ccccc1-3,inactive
7,COc1ccc(NC(=O)Nc2ccc(F)c(Cl)c2)cc1,inactive
8,O=C(Nc1ccc(F)c(Cl)c1)c1ccccc1,inactive
9,COc1ccccc1NC(=O)CCC(=O)Nc1nnc(C2CCCCC2)s1,inactive
10,O=C1c2ccccc2C(=O)C1c1ccnc2ccccc12,inactive
11,COc1cccc(C=Cc2nccc3ccccc23)c1OC,inactive
12,C=CCSc1nc2c(cnn2-c2ccccc2)c(=O)n1N,inactive
13,Cc1ccc(OCC(=O)Nc2ccccc2[N+](=O)[O-])c(Br)c1,inactive
14,O=c1c2ccccc2oc2cc(NCCCN3CCOCC3)ccc12,inactive
15,O=c1c2ccccc2oc2cc(-c3ccc4cc[nH]c4c3)ccc12,inactive
16,Nc1nc(CSc2ccccn2)nc(Nc2ccccc2)n1,inactive
17,Nc1ccccc1-c1nc2ccccc2[nH]1,inactive
18,Cc1ccc(C)c(Nc2nc(N)c3ccccc3n2)c1,inactive
19,Cc1ccc(-c2nc(Nc3ccccc3)n[nH]2)cc1,inactive
20,Cc1ccccc1Nc1nc(N)nc(-c2oc3ccccc3c2C)n1,inactive
21,Nc1ccccc1-c1nc2ccccc2s1,inactive
22,COc1ccc(-c2c3c(nc4sc(C(=O)Nc5ccccc5)c(N)c24)CCC3)cc1,inactive
23,CN(CC(=O)Nc1cccc(F)c1)C(=O)CCNC(=O)c1ccco1,inactive
24,CCOC(=O)c1ccc(S(=O)(=O)NCCNCc2ccccc2)cc1,inactive
25,CCOC(=O)C1CCN(C(=O)c2cc3cc(C)ccc3[nH]2)CC1,inactive
26,COC(=O)c1ccc2[nH]c(C3(O)CCCCC3)c(C)c2c1,inactive

row,SMILES,"activity change, negative = cytotoxicity"
1,CC(C)c1ccc(N=C2N=C(N)c3ccccc32)cc1,inactive
2,Cc1ccc(-c2noc(CSc3ccccc3)n2)cc1,inactive
3,CCOc1ccc(NC(=O)c2ccc3c(c2)N(C)CCS3)cc1,inactive
4,COc1ccc(NC(=O)c2ccc3c(c2)N(C)CCS3)cc1,inactive
5,Cc1ccc(NC(=O)Nc2cnc3ccccc3c2)cc1,inactive
6,c1ccc(-c2nc(-c3ccc(-c4ccon4)s3)no2)cc1,inactive
7,CCCC(=O)N=C1SC2CS(=O)(=O)CC2N1c1ccc(-c2nc3ccc(C)cc3s2)cc1 (stereo not drawn),-6.16% [at 6 µM] (inactive)
8,O=c1c2c3c(sc2nc2n1CCCCC2)CCCC3,inactive
9,O=C(Nc1ccc(NC(=O)c2ccco2)nc1)c1cccc(F)c1,inactive
10,O=C(Cc1ccccc1)Nc1ccc(NC(=O)c2ccco2)nc1,inactive
11,O=C(CCc1ccccc1)Nc1ccc(NC(=O)c2ccco2)nc1,inactive
12,Cc1ccc2cc(NC(=O)c3cccc(F)c3)ccc2n1,inactive
13,CC(=O)Nc1ccc2c(c1)C(=Nc1cccc(C)c1)c1ccccc1-2,inactive
14,C/C(=N\OC(=O)Nc1ccc(Cl)cc1)c1ncc(C(F)(F)F)cc1N1CCOCC1,inactive
15,O=C(CSc1nnc(-c2cccnc2)o1)Nc1ccccc1F,inactive
16,O=C(CSc1nnc(-c2ccccn2)o1)Nc1ccccc1F,inactive
17,CCOc1nc(N2CCOCC2)nc(C)c1[N+](=O)[O-],inactive
18,Cc1ccc(NC(=O)c2ccc(F)cc2F)cc1,inactive
19,c1ccc(-c2nnc(-c3ccccn3)nn2)nc1,inactive
20,c1ccc(-c2ccc(-c3ccccn3)s2)nc1,inactive
21,COC(=O)c1ccc(-c2nc3ccc(C)cc3o2)cc1,inactive
22,Cc1ccc2oc(-c3cccc(NC(=O)c4ccccn4)c3)nc2c1,inactive
23,COc1cccc(-c2nnc(-c3ccc4ccccc4c3)o2)c1,inactive
24,COc1ccc(-c2nnc(-c3ccc(C)cc3)o2)cc1,inactive

# Source: PubChem BioAssay AID1053143 (Broad Institute, 2014)
